From PubChem BioAssay AID2283302 (EPA ToxCast) come the findings set out here.

SMILES strings stand for the structures. Records with an inconclusive call do not appear. Active and inactive are the calls of the source. The calls were made as follows: active = hit-call score of the fitted dose curve at least 0.9, where 1 is the maximum; inconclusive = response in the unintended direction; inactive = score below 0.9.

The term AC50 denotes the concentration giving half of the maximal activity seen.

Chain of rat Gamma-HydroxyButyrate Receptor (GHB), Tspan17 (gene 306771) (Q4V8E0 whole entry, looked up): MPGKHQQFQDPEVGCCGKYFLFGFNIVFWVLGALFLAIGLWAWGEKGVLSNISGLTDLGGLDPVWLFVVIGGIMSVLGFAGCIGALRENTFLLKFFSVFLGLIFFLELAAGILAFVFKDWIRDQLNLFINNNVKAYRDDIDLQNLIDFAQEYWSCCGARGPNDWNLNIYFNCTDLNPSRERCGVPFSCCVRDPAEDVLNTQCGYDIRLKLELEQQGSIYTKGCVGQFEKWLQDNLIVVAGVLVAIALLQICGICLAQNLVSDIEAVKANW

This assay addresses rat Gamma-HydroxyButyrate Receptor (GHB), Tspan17 (gene 306771) (UniProt Q4V8E0). Put plainly: NVS_GPCR_rGHB: NovaScreen (NVS) G Protein-Coupled Receptor Assay for rat Gamma-HydroxyButyrate Receptor (GHB). Here is the method: NVS_GPCR_rGHB is a biochemical, single-readout assay that uses extracted gene-proteins from Rat forebrain in a tissue-based cell-free assay. Measurements were taken 1 hour after chemical dosing in a 48-well plate.NVS_GPCR_rGHB is one of one assay component(s) measured or calculated from the NVS_GPCR_rGHB assay. It is designed to make measurements of radioligand binding, a form of binding reporter, as detected with scintillation counting signals by Filter-based radiodetection technology.Data from the assay component NVS_GPCR_rGHB was analyzed into 1 assay endpoint. This assay endpoint, NVS_GPCR_rGHB, was analyzed in the positive analysis fitting direction relative to DMSO as the negative control and baseline of activity. Using a type of binding reporter, loss-of-signal activity can be used to understand changes in the binding as they relate to the gene Tspan17. Furthermore, this assay endpoint can be referred to as a primary readout, because the performed assay has only produced 1 assay endpoint. To generalize the intended target to other relatable targets, this assay endpoint is annotated to the gpcr intended target family, where the subfamily is metabotropic glutamate receptor.
Binding assays used specific radioligands (tritiated, iodinated) with non-radioactive competitive displacement ligands in agonist or antagonist protocols (as indicated) and various reference compounds and inhibitors to titrate specific binding to receptors and transporters. Most enzyme assays (CYPs, kinases, phosphatases, proteases, HDACs) used recombinant protein and specific substrates (fluorescence mostly, some colorimetric and radioactive) and inhibitors, followed by a biochemical separation of substrate and product. All assays for the biochemical HTS were initially run in duplicate at a single concentration (10 uM for CYP450 assays and 25 uM for all others). Assay-chemical combinations meeting a pre-defined threshold (e.g., 30% inhibition and other criteria defined below) were then run in singleton concentration-response format with maximum concentration of 20 uM for CYPs and 50 uM for all others. Each assay was run with positive and negative controls, and concurrent controls on every plate. The follow-up (secondary) screen tested active chemical-pairs in concentration series, as well as a few additional assays not tested in the primary screen, some selected negative inactives, and several cases re-run in the concentration series for confirmatory purposes.
In the case of `CO[C@@H]1[C@H](OC(=O)NC(=O)CCl)CC[C@]2(CO2)[C@H]1[C@@]1(C)O[C@@H]1CC=C(C)C`, the result was inactive.

`N#CSCSC#N`: the AC50 is 19.5 µM (active).

In the case of `CCOC(=O)CC(SP(=S)(OC)OC)C(=O)OCC` (centres undefined), the outcome was inactive.

Turning to `CCOP(=O)(OCC)Oc1nc(Cl)c(Cl)cc1Cl`, the call was inactive.

As to `Clc1nc(Cl)nc(Nc2ccccc2Cl)n1`, the AC50 is 18.6 µM (active).

With `Cc1cc(Cl)ccc1OCC(=O)O`, the AC50 was 25 µM (active).

Turning to `CC(C)Oc1cccc(NC(=O)c2ccccc2C(F)(F)F)c1`, the call was inactive.

Take `CC(C1CC1)C(O)(Cn1cncn1)c1ccc(Cl)cc1` (centres undefined): the compound was classed as inactive.

As for `COP(=S)(OC)Oc1nc(Cl)c(Cl)cc1Cl`, the result was inactive.
